Bioassay records deposited in PubChem by National Center for Advancing Translational Sciences (NCATS).
In the library only some 4.8% were active in any assay of this set; here they are far more common.
USP2a block – blocks human ubiquitin-specific protease USP2a. O75604. USP2 core, Ub-CHOP2 coupled fluorogenic reporter, 485/531. Potency, µM (doses to about 38.3 µM), usual class: inhibitors. actives 0.01% (n = 330,000)
Target sequence (O75604 whole entry, looked up): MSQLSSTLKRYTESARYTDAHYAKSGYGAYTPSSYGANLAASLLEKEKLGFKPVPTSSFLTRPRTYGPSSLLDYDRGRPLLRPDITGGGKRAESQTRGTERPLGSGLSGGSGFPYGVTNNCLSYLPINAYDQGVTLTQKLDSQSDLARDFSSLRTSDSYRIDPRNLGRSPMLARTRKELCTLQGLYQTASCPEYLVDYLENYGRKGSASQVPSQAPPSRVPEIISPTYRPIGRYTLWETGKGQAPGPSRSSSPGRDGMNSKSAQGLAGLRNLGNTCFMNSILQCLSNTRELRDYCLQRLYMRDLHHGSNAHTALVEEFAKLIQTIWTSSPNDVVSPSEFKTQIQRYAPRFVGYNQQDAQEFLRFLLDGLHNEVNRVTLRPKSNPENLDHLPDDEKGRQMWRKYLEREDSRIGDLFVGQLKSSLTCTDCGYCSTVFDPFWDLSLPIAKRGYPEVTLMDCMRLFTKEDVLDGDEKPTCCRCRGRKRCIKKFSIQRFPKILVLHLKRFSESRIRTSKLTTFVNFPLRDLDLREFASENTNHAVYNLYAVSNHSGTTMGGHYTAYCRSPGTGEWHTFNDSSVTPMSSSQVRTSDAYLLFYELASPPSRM
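Deubiquitinase activity read as fluorescence (485/531 nm) after Ub-CHOP2 cleavage activates the enterokinase reporter on its substrate; USP2 core 10nM, Ub-CHOP2 and substrate 25nM each, 30min compound preincubation then 60min RT; data normalized to NEM, curves fitted.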
ATXN2 expr inh – reduces ATXN2 reporter expression in HEK-293 cells | actives 0.72% (n = 360,000) | AID 1745845 | HEK-293 ATXN2-luciferase reporter, luminescence, 24 h | Potency, µM (titrated, usually from 57 µM), most hits filed as inhibitors; also: nearly all actives have a fitted effect of over 55% in size
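ATXN2-luciferase reporter cells (luciferase flanked by upstream and downstream ATXN2 gene portions) were treated 24 h at 37 °C with compounds at up to 57 uM. SteadyGlo luminescence gave expression; GF-AFC fluorescence gave viability.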
ATXN viability – reduces viability in counter-screen for ATXN expression inhibitors; Potency, µM (top dose mostly 56.7 µM), actives largely listed as cytotoxic; AID 651635; actives 0.49% (n = 400,000); S2 cells (HEK-293 line with an ATXN2-luciferase reporter) viability, CellTiter-Fluor protease fluorescence, 24 h; also: nearly all actives have a fitted effect of over 40% in size
IL1B secr inh – blocks inflammasome-driven IL-1 beta release. actives 4.7% (n = 360,000). activity change, % at 57.5 µM. AID 743279. THP-1 LPS/ATP IL-1B secretion, AlphaLISA, 16 h; stronger effect = lower value; in the data active = activity change below about -50%; inconclusive = mostly about -30% to -49%
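THP-1 cells pretreated 1 hr with compounds (up to 57.5 uM final), then stimulated with LPS (250 ng/mL final) plus ATP (1.25 mM final); secreted IL-1B measured by AlphaLISA after 16 hr, decreased signal indicating inhibition.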
USP1 inh – blocks the human USP1/UAF1 deubiquitinase complex. AID 743255. actives 0.23% (n = 390,000). Potency, µM (doses to about 57.1 µM), actives largely listed as inhibitors. recombinant USP1/UAF1, Ub-Rhodamine cleavage fluorescence. O94782; also: nearly all actives have a fitted effect of over 60% in size
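USP1/UAF1 complex (1 nM) preincubated 15 min at room temperature with compound, then Ub-Rho substrate (150 nM final) added. Kinetic fluorescence at 480/540 nm over 6 reads at 60 s intervals; 50 mM HEPES pH 7.8, 0.5 mM EDTA, 0.1 mg/ml BSA, 1 mM TCEP, 0.01% Tween-20.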
A number is an active result; - = inactive; ? = inconclusive; . = no result given; [ ] = remark or other dose. Unless noted, calls follow the shape of the dose curve; as a rule, active = well fitted curve in the direction sought with a large enough effect; inconclusive = small, poorly fitted or top-dose-only effect, or another doubt; inactive = no such curve, though single readings can be large; an effect the other way counts as inactive or inconclusive.

SMILES	USP2a block	ATXN2 expr inh	ATXN viability	IL1B secr inh	USP1 inh
O=C1CCN(Cc2ccc(Cl)cc2Cl)C(=O)N1	.	-	-	-	-
CCOc1ccccc1OCC(=O)Nc1nnc(C)s1	-	-	-	-58	-
CC(C)Oc1ccc(C(=O)Nc2c3c(nn2-c2ccccc2)CS(=O)(=O)C3)cc1	-	-	-	-	-
N#Cc1c2ccc(OCC(=O)NCc3ccco3)cc2n2ccccc12	-	-	-	-	-
COc1ccccc1C#CC1=CC(=O)C[C@H](c2ccc(F)cc2)C1	.	-	-	-58	-
CCc1ccc2c(CN3CCN(Cc4ccccc4)CC3)cc(=O)oc2c1	-	-	-	-61	-
CCCCCNc1nc(NCCCO)c(C#N)c2c1CN(C)CC2	-	-	-	-	-
COc1ccc(OC)c(NC(=O)CSc2ncnc3c2cnn3-c2ccccc2Cl)c1	-	-	-	-79	?
Cc1ccc(C(=O)C[n+]2cc(-c3ccc(C)cc3)n3c2CCCCC3)cc1	-	?	?	-96.0	-
COC(=O)/C(C#N)=C/c1ccc(-c2ccc(S(N)(=O)=O)cc2)o1	-	-	-	-74	-
CC1=CC(=O)C=CC1=Nc1ccc(N(C)C)cc1	.	?	?	-121	.
COC(=O)c1cccc2c(C(=O)O)cc(-c3ccccc3)nc12	.	-	?	-	-
CN(C)CCCSc1nc(-c2ccccc2)nc2c1CCC2	-	.	-	-53	-
CC(C)CC(=O)/C(=C\c1ccc(Cl)cc1Cl)n1cncn1	-	.	?	-104.0	-
NC(=O)c1ccc(I)c([N+](=O)[O-])c1	.	-	.	.	.
Cc1ccc2c(-c3csc(N)n3)c[nH]c2c1	-	.	.	.	.
CCCCCCCCCCOc1cc2c(=O)c(C(=O)OCC)c[nH]c2cc1OCC	.	-[5.55 µM]	-[5.17 µM]	.	.
C[C@@H]1CN(Cc2ccc3c(c2)CN(Cc2cccc4cccnc24)CCO3)C[C@H](C)O1	.	.	-	.	.
COc1ccc(N(C(=O)COc2ccccc2OC)S(=O)(=O)c2ccc(Cl)cc2)cc1	.	-	-	.	-
CCOc1cccc(C(=O)Nc2ccccc2N2CCN(C(=O)C(C)C)CC2)c1	-	-	-	-53	-
CCCCCCCCCCCCCCCCCCN(C)C	.	-	-	.	.
CC(=O)Nc1nnc(-c2ccc3c(c2)CCCC3)o1	-	-	?	-	-
COc1ccc(CN2C(=O)CCC2(C)c2nc3ccccc3[nH]2)cc1 (centres undefined)	.	-	-	-	.
COc1ccc(N=C2NC(=O)/C(=C/c3ccco3)S2)cc1	-	.	?	-55.0	-
CC(=O)N1c2ccccc2CC1C(=O)N1CCN(c2ccccc2)CC1 (centres undefined)	.	-	-	.	-
SMILES	USP2a block	ATXN2 expr inh	ATXN viability	IL1B secr inh	USP1 inh
C[C@@H]1CCCCCCCCC(=O)OCCN[C@H](C)CCCCCCCCC(=O)OCCN[C@H](C)CCCCCCCCC(=O)OCCN1	-	?	20µM	-59	-
O=S1(=O)CC(N2CCCC2)CN1Cc1ccccc1 (centres undefined)	.	-	-	-	.
O=C(c1ccccc1Cc1ccccc1)N1CCN(S(=O)(=O)c2ccccc2Br)CC1	-	-	-	-61	-
N/C(=N\OC(=O)c1ccccc1)c1ccccn1	-	?	-	-	-
COc1ccc(/C=C2\CC/C(=C\c3ccc(OC)c(OC)c3)C2=O)cc1OC	-	-	-	-	-
CC(=O)Oc1ccccc1Cn1c(C)c(C(=O)N(C)Cc2ccc(F)cc2)sc1=O	.	-	-	-	.
COc1ccc(/C=C/C(=O)C23CC4CC(CC(C4)C2)C3)cc1CN1CCOCC1	-	.	-	-189	-
CS/C(N)=N/N=C/c1ccc2c(c1)OCO2	-	-	-	-	-
CCCSc1nc2sc3c(c2c(=O)n1-c1ccc(C)c(Cl)c1)CCN(C(C)=O)C3	.	-	-	.	?
CC1(CCC(=O)O)C(=O)CCC2C1CCC1(C)C2CCC1(C)O (centres undefined)	.	-	-	-	-
Cc1cc(C)n(-c2nc3cc(Cl)c(Cl)cc3nc2Nc2c(C)cccc2C)n1	.	-	-	.	-
CCC1CN(C(=O)Nc2cc(Cl)c(OC)cc2OC)c2ccccc2O1 (centres undefined)	.	.	.	.	-
O=C(N/N=C/c1ccc(N2CCOCC2)cc1)c1ccncc1	-	-	-	-	-
